Here are results for 40 molecules from PubChem BioAssay (NCI).

This is part of a sample that, as a whole, favours compounds with a hit. Of some 83,000 tested, about 20% had one in any assay.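 Activity criterion: percent growth below 10, measured after cells in 96-well plates were exposed to a single compound concentration for 48 hours.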 A number with no mark means an inactive call. Activity calls are given as the source filed them.

The first test concerns SK-MEL-5 melanoma. Briefly: NCI-60 one-dose screen, 48 h (100 = growth as untreated, 0 = no growth, -100 = all killed). As to conditions: 10 µM unless noted.
Consider `CC(C)CNc1nc(N=[N+]=[N-])nc(NCC(C)C)n1`, for which the growth is 54.6% [100 µM].
On the same count and under the same terms, in the case of `CCCCCCCSc1ncnc2[nH]ncc12` it was 92.4%; in that of `COC(=O)[C@H](Cc1cn(C)cn1)NC(=O)[C@H](Cc1ccccc1)NC(=O)Nc1cc(C(F)(F)F)cc(C(F)(F)F)c1`, -97.1% [100 µM] (active); in that of `CC[N+](CCCCCCCCCC[N+](CC)(c1ccccn1)c1ccccn1)(c1ccccn1)c1ccccn1`, -72.4% (active).
Regarding `CCCCCCC(CC#N)(CCC)CCCC` (stereo not given), the growth was 105%.
Take `O=C1NC(=O)/C(=C\c2ccco2)S1`: the growth is 99.9%.
`Cc1sc2nc3c4ccccc4c(NCCCN(C)C)nn3c(=O)c2c1C`: the growth is 9.72% (active).
As to `COc1ccc([N+](=O)[O-])c(S(=O)(=O)c2ccc(Cl)cc2)n1`, the growth was 91.6%.
As to `COc1ccc(NC(=O)c2ccccc2-c2ccccc2)c(C(N)=O)c1`, the growth was 29.7%.
Turning to `CCCCCc1c(C)[nH]c(/C=C2\N=C(c3ccc[nH]3)C=C2Oc2ccccc2)c1C`, the growth was -61% [100 µM] (active).
Consider `COc1ccc(NC(=O)[C@@H]2C[C@H]2c2ccccc2)c(C(N)=O)c1`, for which the growth was 96.5%.
The same measure, in the same setting: in the case of `COc1cc(-c2n[nH]nc2-c2ccccn2)cc(OC)c1OC` it was 102%.
On to `COC(=O)[C@H](Cc1cnc[nH]1)NC(=O)[C@@H](NC(=O)Nc1cc(C(F)(F)F)cc(C(F)(F)F)c1)C(C)C`, for which the growth is -91.5% [100 µM] (active).
For the molecule `O=C1C(=O)/C(=C/c2ccccc2)CCCCCC/C1=C/c1ccccc1`, the growth is 88.2%.
In the case of `O=C(Nc1ccc(Cl)cc1)Nc1nc2ccc(OC(F)(F)F)cc2o1`, the growth was 90.8%.
As for `COc1ccc(N2CCN(CC(=O)N3CCN(c4nnc(-c5ccccc5)c(-c5ccccc5)n4)CC3)CC2)cc1`, the growth was 13.9%.
Regarding `CCCCCCCCCCCCCCCCNC(=O)Nc1ccc2ccccc2c1`, the growth is 99.4%.
Regarding `FCc1ncc(-c2ccc(C(F)(F)F)cc2)c(NC2CCCCCC2)n1`, the growth was -3.43% [100 µM] (active).
The same measure, in the same setting: in the case of `O=Cc1ncc(-c2ccc(C(F)(F)F)cc2)c(NC2CCCCCC2)n1` it was 5.66% [100 µM] (active); in that of `COC(=O)[C@H](Cc1cn(C)cn1)NC(=O)[C@@H](NC(=O)Nc1cc(C(F)(F)F)cc(C(F)(F)F)c1)C(C)C`, -95.4% [100 µM] (active); in that of `CSc1nc(-c2ccc(O)cc2O)c2c(=O)[nH]c(Nc3ccc(S(=O)(=O)Nc4nc(C)cc(C)n4)cc3)nc2n1`, 109%.
With `CC(C)OP(=O)(OC(C)C)c1ncc(-c2ccc(C(F)(F)F)cc2)c(NC2CCCCCC2)n1`, the growth was -87.2% [33.3 µM] (active).
Turning to `NS(=O)(=O)c1ccc(-n2nc(-c3ccc(Br)cc3)ccc2=O)cc1`, the growth is 65.1% [100 µM].
On the same count and under the same terms, in the case of `CC1CC=CCC1C1OCC(C)(C)CO1` (stereo not given) it was 104%.
For the molecule `N[C@H](CS)C(=O)O`, the growth was 105%.
On to `CCCCCc1c(C)[nH]c(/C=C2\N=C(c3ccc[nH]3)C=C2Oc2ccc(Cl)cc2)c1C`, for which the growth is -90% [100 µM] (active).
For `[N-]=[N+]=NCc1ncc(-c2ccc(C(F)(F)F)cc2)c(NC2CCCCCC2)n1`, the growth is 84.2% [50 µM].
Take `COc1ccc(-c2nnc3c4[nH]cnc4ncn23)c(OC)c1`: the growth was 49%.
On the same count and under the same terms, for `C1CCC(C(CC2CCCCN2)C2CCCCC2)CC1` (stereo not given) the value was -94.3% (active).
Regarding `CCOC(=O)c1sc(NC(=O)COc2cccc(/C=C3\Cc4ccc(Cl)cc4C3=O)c2)nc1C`, the growth is 97.4%.
For the molecule `CCCCCCCC[Si](OCC)(OCC)OCC`, the growth is 111%.
In the case of `CCOc1cc(CCNS(=O)(=O)c2ccc(C)cc2)c(C(C)=O)cc1OCC`, the growth is 66.1% [100 µM].
In the case of `CC(=O)c1ccc(NS(=O)(=O)c2ccc([N+](=O)[O-])cc2)cc1`, the growth is 96.9%.
Take `COC(=O)[C@H](CCCCNC(=O)OCc1ccccc1)NC(=O)[C@@H](NC(=O)Nc1cc(C(F)(F)F)cc(C(F)(F)F)c1)C(C)C`: the growth was -43.4% [100 µM] (active).
The same measure, in the same setting: in the case of `O=C(/C=C/c1c(-c2ccccc2)[nH]c2ccccc12)S(=O)(=O)c1ccccc1` it was 37.4%; in that of `CCOC(=O)C(C(=O)OCC)C1CCCCC1`, 109%; in that of `CNc1nc(NC2CCCC2)nc(Sc2ccc(OC)cc2)n1`, 11.6% [100 µM].
Turning to `O=c1sc2ncnc3ncn1c32`, the growth is 89.3%.
On the same count and under the same terms, for `Cc1nn2c(/C=C3/C(=O)Nc4cc(Cl)ccc43)c(-c3ccccc3)nc2s1` the value was -24.7% (active); for `Nc1nc2c(nnn2Cc2ccc(Cl)c(Cl)c2)c(=O)[nH]1`, 107%.

The next test relates to UACC-62 melanoma. The test is described as above. As to conditions: 10 µM unless noted.
For `CC(C)CNc1nc(N=[N+]=[N-])nc(NCC(C)C)n1`, the growth was 59.1% [100 µM].
With `CCCCCCCSc1ncnc2[nH]ncc12`, the growth was 76.6%.
On to `COC(=O)[C@H](Cc1cn(C)cn1)NC(=O)[C@H](Cc1ccccc1)NC(=O)Nc1cc(C(F)(F)F)cc(C(F)(F)F)c1`, for which the growth is -97.4% [100 µM] (active).
For `CC[N+](CCCCCCCCCC[N+](CC)(c1ccccn1)c1ccccn1)(c1ccccn1)c1ccccn1`, the growth was 0.363% (active).
Consider `CCCCCCC(CC#N)(CCC)CCCC` (stereo not given), for which the growth was 101%.
For `O=C1NC(=O)/C(=C\c2ccco2)S1`, the growth is 91.7%.
As to `Cc1sc2nc3c4ccccc4c(NCCCN(C)C)nn3c(=O)c2c1C`, the growth was 44.3%.
Consider `COc1ccc([N+](=O)[O-])c(S(=O)(=O)c2ccc(Cl)cc2)n1`, for which the growth was 89.1%.
Still for that read-out and setting: for `COc1ccc(NC(=O)c2ccccc2-c2ccccc2)c(C(N)=O)c1` the value was 55.7%.
Turning to `CCCCCc1c(C)[nH]c(/C=C2\N=C(c3ccc[nH]3)C=C2Oc2ccccc2)c1C`, the growth is -92.3% [100 µM] (active).
Still for that read-out and setting: for `COc1ccc(NC(=O)[C@@H]2C[C@H]2c2ccccc2)c(C(N)=O)c1` the value was 95.7%; for `COc1cc(-c2n[nH]nc2-c2ccccn2)cc(OC)c1OC`, 87.3%.
Consider `COC(=O)[C@H](Cc1cnc[nH]1)NC(=O)[C@@H](NC(=O)Nc1cc(C(F)(F)F)cc(C(F)(F)F)c1)C(C)C`, for which the growth was -96.2% [100 µM] (active).
For `O=C1C(=O)/C(=C/c2ccccc2)CCCCCC/C1=C/c1ccccc1`, the growth is 79.6%.
Take `O=C(Nc1ccc(Cl)cc1)Nc1nc2ccc(OC(F)(F)F)cc2o1`: the growth was 82.9%.
With `COc1ccc(N2CCN(CC(=O)N3CCN(c4nnc(-c5ccccc5)c(-c5ccccc5)n4)CC3)CC2)cc1`, the growth is 56.7%.
On to `CCCCCCCCCCCCCCCCNC(=O)Nc1ccc2ccccc2c1`, for which the growth is 92.7%.
Still for that read-out and setting: for `FCc1ncc(-c2ccc(C(F)(F)F)cc2)c(NC2CCCCCC2)n1` the value was 3.7% [100 µM] (active).
`O=Cc1ncc(-c2ccc(C(F)(F)F)cc2)c(NC2CCCCCC2)n1`: the growth was -90.1% [100 µM] (active).
As to `COC(=O)[C@H](Cc1cn(C)cn1)NC(=O)[C@@H](NC(=O)Nc1cc(C(F)(F)F)cc(C(F)(F)F)c1)C(C)C`, the growth is -93.1% [100 µM] (active).
For the molecule `CSc1nc(-c2ccc(O)cc2O)c2c(=O)[nH]c(Nc3ccc(S(=O)(=O)Nc4nc(C)cc(C)n4)cc3)nc2n1`, the growth was 92.7%.
Still for that read-out and setting: for `CC(C)OP(=O)(OC(C)C)c1ncc(-c2ccc(C(F)(F)F)cc2)c(NC2CCCCCC2)n1` the value was -64.8% [33.3 µM] (active); for `NS(=O)(=O)c1ccc(-n2nc(-c3ccc(Br)cc3)ccc2=O)cc1`, 53.6% [100 µM]; for `CC1CC=CCC1C1OCC(C)(C)CO1` (stereo not given), 102%.
Still for that read-out and setting: for `N[C@H](CS)C(=O)O` the value was 99.9%; for `CCCCCc1c(C)[nH]c(/C=C2\N=C(c3ccc[nH]3)C=C2Oc2ccc(Cl)cc2)c1C`, -83.2% [100 µM] (active).
Same read-out and setting: in the case of `[N-]=[N+]=NCc1ncc(-c2ccc(C(F)(F)F)cc2)c(NC2CCCCCC2)n1` it was 79.2% [50 µM]; in that of `COc1ccc(-c2nnc3c4[nH]cnc4ncn23)c(OC)c1`, 23.7%.
On to `C1CCC(C(CC2CCCCN2)C2CCCCC2)CC1` (stereo not given), for which the growth is -7.18% (active).
Regarding `CCOC(=O)c1sc(NC(=O)COc2cccc(/C=C3\Cc4ccc(Cl)cc4C3=O)c2)nc1C`, the growth was 95.8%.
As to `CCCCCCCC[Si](OCC)(OCC)OCC`, the growth is 104%.
Regarding `CCOc1cc(CCNS(=O)(=O)c2ccc(C)cc2)c(C(C)=O)cc1OCC`, the growth was 59% [100 µM].
Take `CC(=O)c1ccc(NS(=O)(=O)c2ccc([N+](=O)[O-])cc2)cc1`: the growth was 75.1%.
In the case of `COC(=O)[C@H](CCCCNC(=O)OCc1ccccc1)NC(=O)[C@@H](NC(=O)Nc1cc(C(F)(F)F)cc(C(F)(F)F)c1)C(C)C`, the growth was -83.6% [100 µM] (active).
As to `O=C(/C=C/c1c(-c2ccccc2)[nH]c2ccccc12)S(=O)(=O)c1ccccc1`, the growth was 39.1%.
Take `CCOC(=O)C(C(=O)OCC)C1CCCCC1`: the growth is 99.2%.
Take `CNc1nc(NC2CCCC2)nc(Sc2ccc(OC)cc2)n1`: the growth is 25.1% [100 µM].
For the molecule `O=c1sc2ncnc3ncn1c32`, the growth is 56.8%.
Take `Cc1nn2c(/C=C3/C(=O)Nc4cc(Cl)ccc43)c(-c3ccccc3)nc2s1`: the growth was -25.4% (active).
Regarding `Nc1nc2c(nnn2Cc2ccc(Cl)c(Cl)c2)c(=O)[nH]1`, the growth was 73.9%.
